molecular target: Solute carrier family 2, facilitated glucose transporter member 1 (Homo sapiens) (UniProt P11166); experiment: ST_JUDE_LEISH: Cytotoxicity at 2uM final concentration against transgenic Leishmania Mexicana promastigotes LmGLUT1 that are glucose transport deficient and complemented with the human glucose transporter GLUT1. Activity is measured by DNA content using SYBR green in vitro; format: functional
Sequence (P11166 whole entry): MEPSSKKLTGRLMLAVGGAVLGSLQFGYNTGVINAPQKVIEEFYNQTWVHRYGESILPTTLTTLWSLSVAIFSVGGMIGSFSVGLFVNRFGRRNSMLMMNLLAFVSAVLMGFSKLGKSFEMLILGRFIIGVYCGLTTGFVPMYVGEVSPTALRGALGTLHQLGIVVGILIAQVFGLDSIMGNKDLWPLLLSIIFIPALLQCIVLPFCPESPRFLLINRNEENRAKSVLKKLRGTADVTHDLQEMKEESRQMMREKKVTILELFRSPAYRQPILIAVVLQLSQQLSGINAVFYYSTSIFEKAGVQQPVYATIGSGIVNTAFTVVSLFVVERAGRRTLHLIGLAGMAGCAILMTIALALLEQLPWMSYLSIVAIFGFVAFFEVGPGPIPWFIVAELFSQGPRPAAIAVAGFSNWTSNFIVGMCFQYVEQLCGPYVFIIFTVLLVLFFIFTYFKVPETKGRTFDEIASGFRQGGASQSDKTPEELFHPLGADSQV

SMILES	inhibition
COc1ccc(Nc2nc(N/N=C/c3ccc(-c4ccc([N+](=O)[O-])cc4)o3)nc(Nc3ccccc3)n2)cc1	14.4%
Cc1[nH]c(C)c(-c2ccc(-c3ccc(OC(F)(F)F)cc3)cc2)c(=O)c1Cl	4.71%
Cc1cccc2nc(-c3cccc(-c4cccc(NC(=O)C(C)CN(C)C)c4)c3)[nH]c12 (stereo not given)	1.51%
O=S(=O)(c1cccc(C(F)(F)F)c1)N1CCC(CO)(Cc2cccc(C(F)(F)F)c2)CC1	9.13%
CC(C)(C)c1ccc(NC(=O)N[C@@H]2CCN(c3ccnc4ccccc34)C2)cc1	0.09%
CCCCCCCCNc1c2ccc(Cl)cc2nc2ccc(OC)cc12	7.33%
O=C(NC1CCCCC1)N(Cc1cccc(-c2ccc(CNC3CCCC3)cc2)c1)C1CCN(Cc2ccccc2)CC1	16%
COc1cccc(-c2ccc3ccnc(N)c3c2)c1	4.14%
COc1ccc2ncc(F)c([C@@H](O)CN3CCC(NCc4ccc5c(c4)NCCS5)CC3)c2n1	8.36%
Nc1c2c(nc3ccc(NC(=O)CCCCCCc4ccccc4)cc13)CCCC2	-2.4%
CCOC(=O)N/N=C/[C@H](CCc1ccccc1)NC(=O)[C@H](CC(C)C)NC(=O)c1cc2cccc(OC)c2o1	4.25%
N=C(N)Nc1nc(-c2ccc(NCc3ccc(CNc4cccc(-c5csc(NC(=N)N)n5)c4)cc3)cc2)cs1	0.36%
CCCC(=O)Nc1ccc(OCCCN(Cc2cccc(C(F)(F)F)c2)c2ccc(C#N)c(C(F)(F)F)c2)cc1	2.19%
Cc1cc(-c2ccc(NC(=O)N3CCc4cc(Br)c(N5CCN(C)CC5)cc43)cc2)cc(C)n1	9.14%
CC(C)[C@H](NC(=O)c1ccc(O)c(-c2ccc(Cl)c(Cl)c2)c1)C(=O)NCCN1CCCC1	-0.22%
COC(=O)CCCCOc1c(OC)cc(Cc2cnc(N)nc2N)cc1OC	11.2%
CCCOc1ccc(-c2nonc2NC(=O)c2cccc(OC)c2)cc1OCCC	8.68%
CS(=O)(=O)NCCCNCc1ccc(-c2cccc(-c3nc4cc(F)ccc4[nH]3)c2)cc1	-2.11%
CCN(C1CCCCC1)S(=O)(=O)c1ccc(OC)c(N2CCN(C(=O)C(Cl)(Cl)Cl)CC2)c1	-1.48%
NCCNc1ccc([N+](=O)[O-])cc1C(=O)Nc1cccc(Cl)c1	2.71%

SMILES	inhibition
CCC(=O)OC(CCN(CC)CC)(c1ccccc1)c1ccccc1	1.98%
CN(C)CCOc1ccc2nc(-c3cccc(OCc4ccccc4)c3)[nH]c2c1C#N	2.41%
Fc1ccc2nc(Nc3nc(-c4ccccn4)cs3)sc2c1	20.7%
Cc1ccc(-c2cc(C(=O)Nc3ccc(S(=O)(=O)N4CC(C)OC(C)C4)cc3)[nH]n2)c(O)c1 (stereo not given)	3.32%
CCC(C)NS(=O)(=O)c1ccc2nc(Nc3ccc(C)cc3)n(C3CCCCC3)c2c1 (stereo not given)	5.26%
CN1CCN(CC(=O)Nc2ccc(-c3csc(-c4nc5ccccc5[nH]4)c3)cc2)CC1	-0.59%
CN1CCC(C(=O)Nc2cccc(-c3ccc(-c4nc5cc(C(F)(F)F)ccc5[nH]4)s3)c2)CC1	9.29%
CC(C)N1CCN(C(CN2CCN(CCCOc3cccc(-c4ccccc4)c3)CC2)c2ccc(F)cc2)CC1 (stereo not given)	0.87%
Cc1cccc(NC(c2cccs2)c2c(NC(=O)c3ccccc3)sc(C)c2C)n1 (stereo not given)	6.21%
COc1ccccc1C1CCN(C2CCC(NC(=O)/C=C/c3ccc4c(c3)OC(F)(F)O4)CC2)CC1 (stereo not given)	4.33%
N#Cc1ccc2c(c1)CN(CCC1CCC(NC(=O)c3cc4ccccc4cc3N)CC1)CC2 (stereo not given)	5.84%
CC1CN(c2ccc(C(=O)NCC3CC3)cc2NC(=O)OCc2ccccc2)CC(C)O1 (stereo not given)	0.19%
COc1ccc(-c2nc(NC(=O)COc3ccc(C(C)=O)cc3)sc2C)cc1	2.62%
COc1ccc2c(=O)ccn(CCN3CCC(NCc4ccc5c(n4)NC(=O)CS5)CC3)c2c1	3.6%
COc1ccc2c(N/N=C/c3cccc([N+](=O)[O-])c3)ccnc2c1	-2.24%
Cc1ccc(F)c(OCC2CCCN(c3ccc(C(=O)NC4CC4)cn3)C2)c1 (stereo not given)	3.46%
CCCCCCCN1CC[C@@H](CCCc2ccnc3ccc(OCC4CCCNC4)cc23)[C@@H](CC)C1 (stereo not given in full)	4.6%
CN(C)C(=O)c1ccc(CN(Cc2cccc(OC(C)(C)C)c2)Cc2ccc3c(c2)OCCO3)cc1	0.24%
CCCCN(CCCC)CC(O)c1cc(-c2ccc(Cl)cc2)nc2c(Cl)cc(Cl)cc12 (stereo not given)	6.76%
CCCCCNC(=N)c1ccc(OCCCCCOc2ccc(C(=N)NCCCCC)cc2)cc1	19.6%

molecular target: Hexose transporter 1 (Plasmodium falciparum) (UniProt O97467); experiment: ST_JUDE_LEISH: Cytotoxicity at 2uM final concentration against transgenic Leishmania Mexicana promastigotes LmPfHT that are glucose transport deficient and complemented with the Plasmodium falciparum hexose transporter. Activity is measured by DNA content using SYBR green in vitro; format: functional

SMILES	inhibition
COc1ccc(Nc2nc(N/N=C/c3ccc(-c4ccc([N+](=O)[O-])cc4)o3)nc(Nc3ccccc3)n2)cc1	10.6%
Cc1[nH]c(C)c(-c2ccc(-c3ccc(OC(F)(F)F)cc3)cc2)c(=O)c1Cl	3.77%
Cc1cccc2nc(-c3cccc(-c4cccc(NC(=O)C(C)CN(C)C)c4)c3)[nH]c12 (stereo not given)	1.39%
O=S(=O)(c1cccc(C(F)(F)F)c1)N1CCC(CO)(Cc2cccc(C(F)(F)F)c2)CC1	6.86%
CC(C)(C)c1ccc(NC(=O)N[C@@H]2CCN(c3ccnc4ccccc34)C2)cc1	-0.25%
CCCCCCCCNc1c2ccc(Cl)cc2nc2ccc(OC)cc12	7.51%
O=C(NC1CCCCC1)N(Cc1cccc(-c2ccc(CNC3CCCC3)cc2)c1)C1CCN(Cc2ccccc2)CC1	14.6%
COc1cccc(-c2ccc3ccnc(N)c3c2)c1	4.24%
COc1ccc2ncc(F)c([C@@H](O)CN3CCC(NCc4ccc5c(c4)NCCS5)CC3)c2n1	8.01%
Nc1c2c(nc3ccc(NC(=O)CCCCCCc4ccccc4)cc13)CCCC2	-2.24%
CCOC(=O)N/N=C/[C@H](CCc1ccccc1)NC(=O)[C@H](CC(C)C)NC(=O)c1cc2cccc(OC)c2o1	5.56%
N=C(N)Nc1nc(-c2ccc(NCc3ccc(CNc4cccc(-c5csc(NC(=N)N)n5)c4)cc3)cc2)cs1	1.69%
CCCC(=O)Nc1ccc(OCCCN(Cc2cccc(C(F)(F)F)c2)c2ccc(C#N)c(C(F)(F)F)c2)cc1	2.43%
Cc1cc(-c2ccc(NC(=O)N3CCc4cc(Br)c(N5CCN(C)CC5)cc43)cc2)cc(C)n1	8.41%
CC(C)[C@H](NC(=O)c1ccc(O)c(-c2ccc(Cl)c(Cl)c2)c1)C(=O)NCCN1CCCC1	-0.09%
COC(=O)CCCCOc1c(OC)cc(Cc2cnc(N)nc2N)cc1OC	7.13%
CCCOc1ccc(-c2nonc2NC(=O)c2cccc(OC)c2)cc1OCCC	10.9%
CS(=O)(=O)NCCCNCc1ccc(-c2cccc(-c3nc4cc(F)ccc4[nH]3)c2)cc1	0.22%
CCN(C1CCCCC1)S(=O)(=O)c1ccc(OC)c(N2CCN(C(=O)C(Cl)(Cl)Cl)CC2)c1	-2.46%
NCCNc1ccc([N+](=O)[O-])cc1C(=O)Nc1cccc(Cl)c1	4.41%

SMILES	inhibition
CCC(=O)OC(CCN(CC)CC)(c1ccccc1)c1ccccc1	1.16%
CN(C)CCOc1ccc2nc(-c3cccc(OCc4ccccc4)c3)[nH]c2c1C#N	1.25%
Fc1ccc2nc(Nc3nc(-c4ccccn4)cs3)sc2c1	10.8%
Cc1ccc(-c2cc(C(=O)Nc3ccc(S(=O)(=O)N4CC(C)OC(C)C4)cc3)[nH]n2)c(O)c1 (stereo not given)	2.68%
CCC(C)NS(=O)(=O)c1ccc2nc(Nc3ccc(C)cc3)n(C3CCCCC3)c2c1 (stereo not given)	4.02%
CN1CCN(CC(=O)Nc2ccc(-c3csc(-c4nc5ccccc5[nH]4)c3)cc2)CC1	0.35%
CN1CCC(C(=O)Nc2cccc(-c3ccc(-c4nc5cc(C(F)(F)F)ccc5[nH]4)s3)c2)CC1	10%
CC(C)N1CCN(C(CN2CCN(CCCOc3cccc(-c4ccccc4)c3)CC2)c2ccc(F)cc2)CC1 (stereo not given)	2.77%
Cc1cccc(NC(c2cccs2)c2c(NC(=O)c3ccccc3)sc(C)c2C)n1 (stereo not given)	3.93%
COc1ccccc1C1CCN(C2CCC(NC(=O)/C=C/c3ccc4c(c3)OC(F)(F)O4)CC2)CC1 (stereo not given)	4.26%
N#Cc1ccc2c(c1)CN(CCC1CCC(NC(=O)c3cc4ccccc4cc3N)CC1)CC2 (stereo not given)	5.45%
CC1CN(c2ccc(C(=O)NCC3CC3)cc2NC(=O)OCc2ccccc2)CC(C)O1 (stereo not given)	0.86%
COc1ccc(-c2nc(NC(=O)COc3ccc(C(C)=O)cc3)sc2C)cc1	2.48%
COc1ccc2c(=O)ccn(CCN3CCC(NCc4ccc5c(n4)NC(=O)CS5)CC3)c2c1	2.3%
COc1ccc2c(N/N=C/c3cccc([N+](=O)[O-])c3)ccnc2c1	-3.16%
Cc1ccc(F)c(OCC2CCCN(c3ccc(C(=O)NC4CC4)cn3)C2)c1 (stereo not given)	4.3%
CCCCCCCN1CC[C@@H](CCCc2ccnc3ccc(OCC4CCCNC4)cc23)[C@@H](CC)C1 (stereo not given in full)	3.17%
CN(C)C(=O)c1ccc(CN(Cc2cccc(OC(C)(C)C)c2)Cc2ccc3c(c2)OCCO3)cc1	-0.56%
CCCCN(CCCC)CC(O)c1cc(-c2ccc(Cl)cc2)nc2c(Cl)cc(Cl)cc12 (stereo not given)	7.36%
CCCCCNC(=N)c1ccc(OCCCCCOc2ccc(C(=N)NCCCCC)cc2)cc1	25.9%

From ChEMBL document CHEMBL3433997, “St. Jude Leishmania screening dataset” (2016)
